From ChEMBL document CHEMBL1961873, “Compounds: GSK PKIS; Assays: Nanosyn kinase panel” (2012)
“And” between values parts separate entries of the source, which are not always exact repeats. Equal values may be shown once.

Legend:
[1] = system: Proto-oncogene tyrosine-protein kinase receptor Ret (Homo sapiens), P07949 [Y791F]; details: at 1 µM
[2] = target: Macrophage-stimulating protein receptor (Homo sapiens) (UniProt Q04912); details: at 0.1 µM
[3] = target: Macrophage-stimulating protein receptor (Homo sapiens) (UniProt Q04912); details: at 1 µM
[4] = target: Proto-oncogene tyrosine-protein kinase ROS (Homo sapiens) (UniProt P08922); details: at 0.1 µM
Chain of Proto-oncogene tyrosine-protein kinase ROS (Homo sapiens) (P08922 whole entry): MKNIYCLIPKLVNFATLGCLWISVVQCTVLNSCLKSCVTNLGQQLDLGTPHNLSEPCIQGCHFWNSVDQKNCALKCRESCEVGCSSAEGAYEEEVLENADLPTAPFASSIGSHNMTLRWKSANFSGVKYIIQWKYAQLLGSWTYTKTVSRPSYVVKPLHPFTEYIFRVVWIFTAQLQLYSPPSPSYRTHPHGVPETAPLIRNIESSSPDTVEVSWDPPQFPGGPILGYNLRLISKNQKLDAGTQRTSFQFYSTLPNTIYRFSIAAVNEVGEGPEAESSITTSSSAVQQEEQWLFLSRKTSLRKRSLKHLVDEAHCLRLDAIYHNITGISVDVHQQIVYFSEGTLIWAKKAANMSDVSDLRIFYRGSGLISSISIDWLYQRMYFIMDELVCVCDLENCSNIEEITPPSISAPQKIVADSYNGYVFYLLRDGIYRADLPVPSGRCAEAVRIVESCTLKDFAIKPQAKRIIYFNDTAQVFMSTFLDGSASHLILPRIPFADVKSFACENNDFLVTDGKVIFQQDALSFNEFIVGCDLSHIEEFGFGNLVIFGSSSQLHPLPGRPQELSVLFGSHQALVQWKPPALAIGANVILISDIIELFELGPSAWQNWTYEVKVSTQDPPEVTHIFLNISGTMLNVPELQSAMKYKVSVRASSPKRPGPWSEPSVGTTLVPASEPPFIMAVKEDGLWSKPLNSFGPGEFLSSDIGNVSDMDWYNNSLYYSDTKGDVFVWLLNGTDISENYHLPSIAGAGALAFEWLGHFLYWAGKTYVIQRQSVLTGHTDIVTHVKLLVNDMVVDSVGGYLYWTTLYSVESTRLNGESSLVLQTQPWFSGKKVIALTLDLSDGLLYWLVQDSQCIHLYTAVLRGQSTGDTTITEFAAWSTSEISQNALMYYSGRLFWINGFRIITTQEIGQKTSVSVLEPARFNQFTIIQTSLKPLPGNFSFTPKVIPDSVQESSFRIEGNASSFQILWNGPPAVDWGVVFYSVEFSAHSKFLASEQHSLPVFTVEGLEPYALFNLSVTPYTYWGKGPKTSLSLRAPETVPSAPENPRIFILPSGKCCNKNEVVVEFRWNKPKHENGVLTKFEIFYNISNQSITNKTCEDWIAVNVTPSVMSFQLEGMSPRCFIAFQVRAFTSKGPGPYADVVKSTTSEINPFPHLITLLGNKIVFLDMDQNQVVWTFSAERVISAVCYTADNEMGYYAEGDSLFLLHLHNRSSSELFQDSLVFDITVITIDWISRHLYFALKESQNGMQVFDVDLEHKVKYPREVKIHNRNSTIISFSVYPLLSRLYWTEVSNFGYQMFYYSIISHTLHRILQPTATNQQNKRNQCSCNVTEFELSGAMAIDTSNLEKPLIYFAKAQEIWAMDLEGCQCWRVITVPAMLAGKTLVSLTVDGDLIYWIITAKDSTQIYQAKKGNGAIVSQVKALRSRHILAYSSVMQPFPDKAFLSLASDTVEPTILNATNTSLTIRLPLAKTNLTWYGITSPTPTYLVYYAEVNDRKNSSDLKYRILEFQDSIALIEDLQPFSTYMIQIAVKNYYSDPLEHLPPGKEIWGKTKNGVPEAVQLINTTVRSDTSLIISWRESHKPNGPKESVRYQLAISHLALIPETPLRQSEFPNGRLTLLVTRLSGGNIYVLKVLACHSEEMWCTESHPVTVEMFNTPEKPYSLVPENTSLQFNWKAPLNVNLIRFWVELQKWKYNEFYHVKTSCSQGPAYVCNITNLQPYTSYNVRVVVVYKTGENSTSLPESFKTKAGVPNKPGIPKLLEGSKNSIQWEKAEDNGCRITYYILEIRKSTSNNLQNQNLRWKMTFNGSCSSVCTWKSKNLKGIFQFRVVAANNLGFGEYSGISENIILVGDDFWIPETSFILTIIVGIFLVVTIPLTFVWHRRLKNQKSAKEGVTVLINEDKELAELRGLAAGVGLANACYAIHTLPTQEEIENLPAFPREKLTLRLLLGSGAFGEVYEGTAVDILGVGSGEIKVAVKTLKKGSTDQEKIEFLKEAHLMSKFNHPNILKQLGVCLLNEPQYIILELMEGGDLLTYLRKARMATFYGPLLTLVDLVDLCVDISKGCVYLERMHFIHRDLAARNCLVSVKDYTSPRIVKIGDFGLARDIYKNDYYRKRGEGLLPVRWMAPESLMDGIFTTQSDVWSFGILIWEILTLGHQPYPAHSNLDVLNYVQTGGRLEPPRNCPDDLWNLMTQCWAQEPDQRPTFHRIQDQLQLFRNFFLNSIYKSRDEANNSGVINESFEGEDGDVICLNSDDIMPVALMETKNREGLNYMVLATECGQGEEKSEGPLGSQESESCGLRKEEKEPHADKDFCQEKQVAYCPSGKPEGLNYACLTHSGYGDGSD

[5] = target: Proto-oncogene tyrosine-protein kinase ROS (Homo sapiens) (UniProt P08922); details: at 1 µM
[6] = target: Proto-oncogene tyrosine-protein kinase Src (Homo sapiens) (UniProt P12931); details: at 0.1 µM
[7] = target: Proto-oncogene tyrosine-protein kinase Src (Homo sapiens) (UniProt P12931); details: at 1 µM
[8] = target: Tyrosine-protein kinase Srms (Homo sapiens) (UniProt Q9H3Y6); details: at 0.1 µM
Chain of Tyrosine-protein kinase Srms (Homo sapiens) (Q9H3Y6 whole entry): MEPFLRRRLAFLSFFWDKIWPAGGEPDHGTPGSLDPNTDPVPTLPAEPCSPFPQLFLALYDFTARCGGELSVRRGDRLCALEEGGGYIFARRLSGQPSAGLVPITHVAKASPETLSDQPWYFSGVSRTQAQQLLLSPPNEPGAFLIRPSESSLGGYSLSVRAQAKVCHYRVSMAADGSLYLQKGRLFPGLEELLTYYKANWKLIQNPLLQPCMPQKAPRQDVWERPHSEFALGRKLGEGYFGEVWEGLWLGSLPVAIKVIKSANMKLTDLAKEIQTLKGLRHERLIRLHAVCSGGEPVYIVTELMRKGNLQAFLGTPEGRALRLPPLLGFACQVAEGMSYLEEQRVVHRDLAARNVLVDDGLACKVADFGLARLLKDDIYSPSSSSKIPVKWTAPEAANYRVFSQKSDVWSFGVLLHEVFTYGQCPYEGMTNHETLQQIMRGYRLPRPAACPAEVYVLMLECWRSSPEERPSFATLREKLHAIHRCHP

[9] = target: Tyrosine-protein kinase Srms (Homo sapiens) (UniProt Q9H3Y6); details: at 1 µM
[10] = target: Tyrosine-protein kinase SYK (Homo sapiens) (UniProt P43405); details: at 0.1 µM
[11] = target: Tyrosine-protein kinase SYK (Homo sapiens) (UniProt P43405); details: at 1 µM
[12] = target: T1, Tyrosine-protein kinase Tec (Homo sapiens) (UniProt P42680); details: at 0.1 µM
T1 sequence (whole entry): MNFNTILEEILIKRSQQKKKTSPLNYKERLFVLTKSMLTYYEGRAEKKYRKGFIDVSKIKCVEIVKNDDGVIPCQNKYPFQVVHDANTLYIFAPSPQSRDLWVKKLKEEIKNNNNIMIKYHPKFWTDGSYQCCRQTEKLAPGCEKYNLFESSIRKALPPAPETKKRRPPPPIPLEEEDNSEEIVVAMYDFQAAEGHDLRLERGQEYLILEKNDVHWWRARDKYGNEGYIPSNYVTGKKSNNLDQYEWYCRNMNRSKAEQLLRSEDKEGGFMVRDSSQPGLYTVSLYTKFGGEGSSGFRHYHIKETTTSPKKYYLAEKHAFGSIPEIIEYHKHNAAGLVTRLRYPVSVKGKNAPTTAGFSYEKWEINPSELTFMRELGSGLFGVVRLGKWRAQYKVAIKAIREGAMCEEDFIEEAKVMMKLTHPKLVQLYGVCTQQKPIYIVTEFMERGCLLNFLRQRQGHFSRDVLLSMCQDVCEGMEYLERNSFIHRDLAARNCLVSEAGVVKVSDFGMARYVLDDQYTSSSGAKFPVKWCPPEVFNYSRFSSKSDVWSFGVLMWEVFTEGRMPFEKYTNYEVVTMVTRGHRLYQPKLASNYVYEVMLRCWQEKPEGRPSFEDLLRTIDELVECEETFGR

[13] = target: T1, Tyrosine-protein kinase Tec (Homo sapiens); details: at 1 µM
[14] = target: Angiopoietin-1 receptor (Homo sapiens) (UniProt Q02763); details: at 0.1 µM
[15] = target: Angiopoietin-1 receptor (Homo sapiens) (UniProt Q02763); details: at 1 µM
[16] = target: T2, Non-receptor tyrosine-protein kinase TNK1 (Homo sapiens) (UniProt Q13470); details: at 0.1 µM
T2 sequence (whole entry): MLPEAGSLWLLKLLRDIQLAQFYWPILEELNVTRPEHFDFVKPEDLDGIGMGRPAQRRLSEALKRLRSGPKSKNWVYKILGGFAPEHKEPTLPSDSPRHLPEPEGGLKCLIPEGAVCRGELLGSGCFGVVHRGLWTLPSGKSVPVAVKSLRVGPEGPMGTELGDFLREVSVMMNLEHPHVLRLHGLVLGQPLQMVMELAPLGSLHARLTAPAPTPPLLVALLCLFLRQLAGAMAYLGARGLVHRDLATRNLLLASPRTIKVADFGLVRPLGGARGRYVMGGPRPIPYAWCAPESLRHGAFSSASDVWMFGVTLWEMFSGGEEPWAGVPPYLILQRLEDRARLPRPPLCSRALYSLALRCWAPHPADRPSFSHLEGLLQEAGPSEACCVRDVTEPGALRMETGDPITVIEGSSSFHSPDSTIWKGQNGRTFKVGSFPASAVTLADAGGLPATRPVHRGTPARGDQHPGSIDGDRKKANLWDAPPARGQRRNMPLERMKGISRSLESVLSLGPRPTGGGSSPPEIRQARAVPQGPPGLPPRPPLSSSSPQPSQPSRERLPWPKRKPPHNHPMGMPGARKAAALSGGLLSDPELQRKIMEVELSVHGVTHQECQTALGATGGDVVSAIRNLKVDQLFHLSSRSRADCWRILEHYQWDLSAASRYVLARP

[17] = target: T2, Non-receptor tyrosine-protein kinase TNK1 (Homo sapiens); details: at 1 µM
[18] = target: Activated CDC42 kinase 1 (Homo sapiens) (UniProt Q07912); details: at 0.1 µM
[19] = target: Activated CDC42 kinase 1 (Homo sapiens) (UniProt Q07912); details: at 1 µM
[20] = target: High affinity nerve growth factor receptor (Homo sapiens) (UniProt P04629); details: at 0.1 µM;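 also: each value is a mean of replicate percent inhibition readings against TRKA kinase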
Chain of High affinity nerve growth factor receptor (Homo sapiens) (P04629 33-796 limits assumed): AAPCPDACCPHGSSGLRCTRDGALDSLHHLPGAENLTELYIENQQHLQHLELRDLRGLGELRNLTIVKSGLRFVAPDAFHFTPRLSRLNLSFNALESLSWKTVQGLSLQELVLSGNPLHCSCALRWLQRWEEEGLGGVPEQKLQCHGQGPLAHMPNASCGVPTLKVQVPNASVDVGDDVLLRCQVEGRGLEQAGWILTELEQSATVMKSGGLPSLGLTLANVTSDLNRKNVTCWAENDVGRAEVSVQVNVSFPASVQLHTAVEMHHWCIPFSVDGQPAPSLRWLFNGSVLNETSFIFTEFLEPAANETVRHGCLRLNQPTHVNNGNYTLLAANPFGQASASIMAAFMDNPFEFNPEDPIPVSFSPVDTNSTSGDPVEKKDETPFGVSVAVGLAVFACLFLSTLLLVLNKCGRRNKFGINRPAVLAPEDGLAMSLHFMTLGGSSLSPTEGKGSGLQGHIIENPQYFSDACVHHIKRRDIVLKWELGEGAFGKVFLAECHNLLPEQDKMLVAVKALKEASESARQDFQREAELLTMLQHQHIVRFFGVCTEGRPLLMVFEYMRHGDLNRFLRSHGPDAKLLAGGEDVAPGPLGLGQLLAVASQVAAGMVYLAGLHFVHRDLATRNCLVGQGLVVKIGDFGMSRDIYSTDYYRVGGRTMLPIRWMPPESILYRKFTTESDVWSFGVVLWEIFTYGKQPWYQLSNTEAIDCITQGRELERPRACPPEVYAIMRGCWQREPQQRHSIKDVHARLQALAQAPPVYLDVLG

Chain of Proto-oncogene tyrosine-protein kinase receptor Ret (Homo sapiens), P07949 [Y791F] (P07949 whole entry Y791F): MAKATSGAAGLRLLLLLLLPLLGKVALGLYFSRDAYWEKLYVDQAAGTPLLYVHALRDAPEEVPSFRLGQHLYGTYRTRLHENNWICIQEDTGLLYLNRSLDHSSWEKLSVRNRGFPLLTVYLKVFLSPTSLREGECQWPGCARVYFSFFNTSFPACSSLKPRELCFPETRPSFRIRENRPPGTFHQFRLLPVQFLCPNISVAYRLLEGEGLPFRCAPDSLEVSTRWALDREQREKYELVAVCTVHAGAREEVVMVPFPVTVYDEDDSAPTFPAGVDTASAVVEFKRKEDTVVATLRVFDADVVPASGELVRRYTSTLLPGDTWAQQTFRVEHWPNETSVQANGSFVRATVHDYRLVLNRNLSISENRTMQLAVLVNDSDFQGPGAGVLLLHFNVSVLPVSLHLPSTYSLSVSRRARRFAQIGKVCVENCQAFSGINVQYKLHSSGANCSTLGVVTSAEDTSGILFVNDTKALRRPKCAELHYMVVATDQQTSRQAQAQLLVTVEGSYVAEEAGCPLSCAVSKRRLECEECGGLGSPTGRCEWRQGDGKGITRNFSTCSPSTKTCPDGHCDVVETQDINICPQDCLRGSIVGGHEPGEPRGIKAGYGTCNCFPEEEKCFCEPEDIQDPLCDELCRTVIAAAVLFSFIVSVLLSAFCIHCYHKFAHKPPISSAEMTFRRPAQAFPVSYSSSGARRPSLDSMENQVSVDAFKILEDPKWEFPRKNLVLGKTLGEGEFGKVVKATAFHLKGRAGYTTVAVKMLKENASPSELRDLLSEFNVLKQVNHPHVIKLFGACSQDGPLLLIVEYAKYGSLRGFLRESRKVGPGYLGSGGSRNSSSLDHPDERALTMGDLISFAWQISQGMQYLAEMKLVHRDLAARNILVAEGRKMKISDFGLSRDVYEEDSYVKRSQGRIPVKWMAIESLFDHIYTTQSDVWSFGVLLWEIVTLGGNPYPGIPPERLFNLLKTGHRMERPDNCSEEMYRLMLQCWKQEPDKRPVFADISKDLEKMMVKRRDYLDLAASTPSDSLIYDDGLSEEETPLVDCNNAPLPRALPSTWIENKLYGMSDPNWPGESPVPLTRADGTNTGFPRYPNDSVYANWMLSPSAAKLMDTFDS

Structure (SMILES) | inhibition [1] | inhibition [2] | inhibition [3] | inhibition [4] | inhibition [5] | inhibition [6] | inhibition [7] | inhibition [8] | inhibition [9] | inhibition [10] | inhibition [11] | inhibition [12] | inhibition [13] | inhibition [14] | inhibition [15] | inhibition [16] | inhibition [17] | inhibition [18] | inhibition [19] | inhibition [20]
Fc1cccc(COc2ccc(Nc3ncncc3C#Cc3ccccc3)cc2Cl)c1 | 15.1% | 1.12% | 1.28% | 7.63% | 4.43% | 4.7% | 9.06% | -1.92% | -0.3% | -5.72% | -0.97% | 4.69% | 4.11% | 1.87% | 2.11% | 1.37% | 9.13% | 1.84% | 3.24% | 2.85%
CC1=C(C(=O)Nc2ccc3[nH]ncc3c2)C(c2ccc(F)cc2)N=C(c2ccc(C(F)(F)F)nc2)N1 (stereo not given) | 43% | 7.5% | 5.38% | 4.98% | 14.9% | -1.49% | 9.03% | 1.74% | 1.21% | 3.11% | 0.81% | 3.03% | 7.4% | 2.65% | 2.49% | 1.86% | 7.12% | 1.17% | 1.16% | 4.01%
COc1cc(Nc2ncc(-c3ccccc3)o2)cc(OC)c1 | 13.2% | 4.66% | -0.05% | 3.98% | 11.9% | 14.9% | 49.7% | 2.58% | 3.5% | -2.45% | -7.57% | 2.12% | 7.94% | 3.94% | 7.85% | 2.49% | 31.1% | 1.44% | 3.07% | 3.5%
COc1cccc(Nc2nccc(-c3cnn4ncccc34)n2)c1 | 24% | 6.23% | 15.1% | 38.2% | 71.1% | 7.33% | 41.6% | 1.25% | -1.9% | -0.98% | 34.2% | 4.27% | 25.1% | 5.94% | 21.3% | 15.3% | 65.9% | 1.79% | 21.7% | 4.75%
Cc1c2ccc(N(C)c3ccnc(Nc4cccc(S(N)(=O)=O)c4)n3)cc2nn1C | 80.3% | 2.6% | 9.61% | 38.7% | 78.1% | 40.5% | 82.8% | 1.27% | 17.6% | -4.22% | -6.33% | 13.8% | 50.2% | 12.4% | 53% | 16.6% | 60.1% | 1.67% | 4.21% | 4.18%
COc1ccc2ncn(-c3cc(O[C@H](C)c4ccccc4C(F)(F)F)c(C(N)=O)s3)c2c1 | 4.51% | -2.2% | 0.45% | 2.67% | 3.29% | -2.12% | -0.06% | 3.94% | 1.04% | -1.01% | 0.76% | 1.04% | -0.18% | 1.94% | 4.83% | 1.54% | 19.8% | 0.19% | 2.86% | -0.31%
c1ccc(-c2n[nH]cc2-c2ccnc(-c3ccc(OCCn4ccnc4)cc3)c2)nc1 | 19.1% | 3.8% | 3.01% | 3.08% | 10.7% | -2.63% | 8.69% | 0.16% | 3.94% | -0.7% | 0.33% | 0.42% | 0.73% | 0.28% | 3.93% | -0.4% | 5.89% | -0.42% | 0.83% | 2.17%
CN1CCN(Cc2ccc(-c3cc4ncnc(Nc5ccc(OCc6cccc(F)c6)c(Cl)c5)c4s3)o2)CC1 | 11.4% and 17.4% | 3.2% and 3.55% | 10.2% and 6.54% | 3.07% and 6.46% | 6.26% and 12.4% | 4.74% | 13.4% and 18.3% | -1.16% and -1.22% | 0.02% and -0.37% | 0.19% and -1.76% | -0.79% and 0.39% | 0.53% and 4.75% | 4.67% and 6.65% | 4.14% and 4.04% | 16.7% and 17.8% | 2.88% and 6.1% | 18.5% and 23.1% | 1.15% and 2.06% | 2.33% and 3.5% | 1.64% and -0.7%
COc1cc2c(cc1Nc1nc(Nc3cccc(F)c3C(N)=O)c3cc[nH]c3n1)N(C(=O)CN1CCN(C(C)C)CC1)CC2 | 6.08% | -1.39% | -1.15% | 31.6% | 73.7% | 4.53% | 11.8% | -1.09% | 0.82% | 3.25% | 3.08% | 5.26% | 1.94% | 4.46% | 2.66% | 3.48% | 22.4% | 1.09% | 5.91% | 1.48%
COC(=O)Nc1nc2ccc(Oc3ccc(NC(=O)Nc4cc(C(F)(F)F)ccc4F)cc3)cc2s1 | 83.2% | 1.92% | 1.28% | 1.61% | 7.35% | 0.46% | 26.9% | 0.28% | -0.86% | 0.09% | 0.26% | 1.25% | -0.83% | 50.8% | 78% | 11.5% | 27.2% | 0.46% | 1.35% | 24.2%
O=C(O[C@H]1CN[C@H](C#Cc2cc3ncnc(Nc4ccc5c(cnn5Cc5ccccc5)c4)c3s2)C1)N1CCOCC1 | 8.34% | 0.29% | 2.37% | 1.38% | -0.29% | 0.01% | -0.98% | -0.4% | 2.01% | 0.27% | 0.67% | 2.33% | 2.89% | 0.41% | 5.18% | 0.45% | 9.52% | -0.92% | -1.03% | -1.24%
CN1CCC(n2cnc(-c3ccc(F)cc3)c2-c2ccnc(NCCO)n2)CC1 | 15.2% | -0.99% | -1.06% | 6.65% | 2.72% | 2.31% | 7.94% | -0.64% | -0.42% | -2.08% | -1.12% | 6.05% | 5.09% | 1.8% | 3.36% | 4.89% | 10.8% | 1.7% | 2.83% | 2.11%
Cc1nnc(-c2cccc(-c3ccc(C(=O)NCC4CC4)cc3)c2)o1 | 14.4% | 3.19% | 8.29% | 5.45% | 6.04% | 12.5% | 10.2% | -2.52% | 2.96% | -3.49% | -0.72% | 5.71% | 6.71% | 2.51% | 2.87% | 2.91% | 11.3% | 1.67% | 2.25% | 3.31%
